Source: PubChem BioAssay AID590 (National Center for Advancing Translational Sciences (NCATS), 2007)
Out of some 59,000 compounds screened, about 6,500 (11%) were called active. Roughly 15% stayed inconclusive and do not appear here. Cut-off read from the data, not from the text of the source: active = max dye-equivalent concentration above about 10 nM; inconclusive = mostly about 1.1 nM to 9.6 nM; inactive = weaker than that. Shown is part of a subset that was picked to be rich in actives.

Test: qHTS Assay for Spectroscopic Profiling in A350 Spectral Region
Conditions: Compound autofluorescence, 340/450 nm, Alexa 350 dye-equivalents; hits give high values

Max dye-equivalent concentration, inactive:
CS(=O)(=O)N1CCC[C@@]2(CCN(c3ccncc3)C2)C1, COCCn1c(C)cc(C(=O)CSc2ncnc3sc4c(c23)CCC4)c1C, CCOP1(=O)C=C(C(C)(C)C)OC1c1ccc(F)cc1 (stereo not drawn), CCCCn1nnnc1NCc1cc(OC)c(OC)c(OC)c1, CCNC(=O)CCc1nc(-c2ccc(C(C)(C)C)cc2)no1, CCOc1ccccc1Nc1nnc(SCC(=O)Nc2cc(C)on2)s1, Cc1ccc(S(=O)(=O)N(C)CC(=O)NC2CCCC2)cc1, Cc1cccc(NC(=O)CSc2nc3c(c(=O)[nH]2)CCC3)c1C, Cc1ccc(Oc2nc3ccccc3n3c(C)nnc23)cc1, CCOC(=O)c1ccc(NC(=O)CSc2nnc(COc3ccccc3OC)n2C)cc1, C[N+]1(CCN=C=NC2CCCCC2)CCOCC1, COc1ccc(-n2c(SCC(=O)Nc3ccc4c(c3)OCO4)nnc2C(C)N2CCCCC2)cc1 (stereo not drawn), CC(C(=O)Nc1ccccc1-c1ccccc1)N1CCOCC1 (stereo not drawn), Cn1c(SCC(=O)c2cccs2)nnc1-c1ccco1, CC(=O)NS(=O)(=O)c1ccccc1, CCOC(=O)CNC(=O)CSc1nnc(-c2cccc(OC)c2)n1CC, CCCCNC(=O)c1ccccc1NC(=O)c1ccccc1N(C)S(C)(=O)=O, COc1ccc(CCN(Cc2cc3cccc(C)c3[nH]c2=O)C(=O)N2CCCC2)cc1OC, O=C(N1CCOCC1)N(Cc1ccccc1)c1ccccn1, O=C(Cn1cnc2c(cnn2-c2ccccc2)c1=O)NCc1ccccc1, O=C(NC1CC2CCCC(C1)N2C(=O)N1CCCCC1)C1CCCCC1 (stereo not drawn), Cc1nc2cnc(Nc3ccccc3)nc2n(C[C@H]2CCCO2)c1=O, CC1=C(C(=O)Nc2ccc(Cl)cc2)C(c2ccco2)NC(=O)N1 (stereo not drawn), CC(C)Cc1ccc(S(=O)(=O)N2CCN(C(=O)c3ccco3)CC2)cc1, O=C(Cn1c(=S)nc2ccccn21)N1CCc2ccccc2C1, CCCCCN(C(=O)NC(=O)Nc1ccccc1OC)S(C)(=O)=O, COc1ccccc1NC(=O)CSc1nc2sc(C)c(C)c2c(=O)n1Cc1ccco1, CCNc1nc(SCCOc2ccccc2)nc(N(C)C)n1, CC(=O)Oc1cccc(N2C(=O)CC(Nc3ccc(N4CCOCC4)cc3)C2=O)c1 (stereo not drawn), Cc1ccc(S(=O)(=O)N2CCC(N3CCCCCC3)CC2)cc1, CCn1c(CNc2ccc(OC)cc2)nnc1SCC(=O)c1ccc(OC)cc1, O=C(Cn1c(-c2ccc(Cl)cc2)noc1=O)N1CCN(c2ccccc2F)CC1, COc1ccccc1C(=O)n1nc(-c2ccccc2)nc1N, COc1ccccc1N(C(=O)Cn1nnc2ccccc21)C(C(=O)NCc1ccco1)c1ccc(C)o1 (stereo not drawn), COc1ccc(NC(=O)N2CC3(CCN(C(C)=O)CC3)C2)cc1, Cn1c(SCC(=O)Nc2cccc(NC(=O)c3cccs3)c2)nnc1-c1ccncc1, Cc1nc(N2CCN(c3ncccn3)CC2)c2oc3ccccc3c2n1, CCC[C@H]1C(=O)N2C(N(C)C)=Nc3ccc(C)cc3N2C1=O, COC(=O)c1sc(=S)n(-c2ccccc2)c1N, CN(C)CC/C=C1\c2ccccc2CSc2ccccc21, Cc1ccc2nc(S(=O)(=O)O)[nH]c2c1, COc1ccc(-c2nc(SCC(=O)N3CCOCC3)n[nH]2)cc1, CSCCC(NC(=O)c1ccc(=O)n(C)n1)c1nc2ccccc2[nH]1 (stereo not drawn), COc1cc(-c2noc(C3CCCN(S(=O)(=O)c4cccc(Cl)c4)C3)n2)cc(OC)c1OC (stereo not drawn)

Max dye-equivalent concentration, active:
CCCOC(=O)C1=C(C)NC2=C(C(=O)C(C(=O)OC)C(C)C2)C1c1ccc(N(C)C)cc1 (stereo not drawn) 22 nM, Fc1ccc2[nH]c3c(N4CCSCC4)ncnc3c2c1 13 nM, Cc1c(NC(=O)C(C)OC(=O)c2cc3c4ccccc4n(C)c3s2)c(=O)n(-c2ccccc2)n1C (stereo not drawn) 170 nM, Cc1nc2c(c(=O)n1Cc1ccco1)c1nc3ccccc3nc1n2Cc1ccccc1 110 nM, Cc1cccn2c(=O)c3cc(C#N)c(=O)n(CCCN4CCOCC4)c3nc12 12000 nM, COCCCNC(=O)CSc1nc2ccc(N3CCOCC3)cc2c(=O)n1CCc1ccccc1 69 nM, CCCc1cc(=O)oc2c(C)c(O)c(CN3CCCCC3)cc12 8800 nM, Cc1cccc2cc(C#N)c(N3CCCC3)nc12 37 nM, Cc1ccc2nc(-c3ccc(SCC(=O)Nc4cc(C)on4)nc3)[nH]c2c1 30 nM
